Consider 8 compounds from PubChem BioAssay (Tox21).

Assay [1] can be described thus: A CellTox Green Cytotoxicity Assay to monitor cytotoxicity in HepG2 cells - 8 hour (AID 1224890). Note: nearly all actives have a fitted effect of over 45% in size. In a few lines:
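Cytotoxicity was tracked as dead-cell DNA fluorescence in HepG2 cells treated with test compounds at 37 C; each time-point value comes from one kinetic series spanning 0, 8, 16, 24, 32 and 40 h.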

Assay [2] is described as follows: qHTS assay to identify small molecule antagonists of the estrogen receptor alpha (ER-alpha) signaling pathway using the BG1 cell line in the presence of 0.1 nM 17-beta-estradiol - cell viability counter screen (AID 1259241). Note: nearly all actives have a fitted effect of over 40% in size. Note: potency is the fitted concentration of half-maximal effect. In a few lines:
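VM7Luc4E2 cells (endogenous ER-alpha, 4×ERE-luciferase), hormone-starved 5 days in charcoal-stripped FBS, were treated with compounds plus 0.1 nM 17beta-estradiol for 22 hr at 37C; viability read in same wells as CellTiter-Fluor live-cell protease fluorescence.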

Assay [3] can be described thus: qHTS assay to identify small molecule antagonists of the androgen receptor (AR) signaling pathway using the MDA cell line in the presence of 0.5 nM R1881 - cell viability counter screen (AID 1259242). Note: nearly all actives have a fitted effect of over 45% in size. Note: potency is the fitted concentration of half-maximal effect. The method in brief:
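Cells seeded at 3,000/well and allowed 5 hr at 37C, 0% CO2 before compound transfer and R1881 (0.5 nM final) addition; 16 hr later, live-cell protease fluorescence indicated cytotoxicity.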

Assay [4] can be described thus: qHTS assay to identify small molecule phospholipidosis (PLD) inducers (AID 1259344; active = well fitted curve in the direction sought with a large enough effect; an effect the other way counts as inactive or inconclusive). The method in brief:
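Read-out is LipidTOX Red fluorescence (ex 595/em 615) imaged in HepG2 cells after 24 h compound exposure at 37 C, with Hoechst nuclear counterstain (ex 352/em 461) allowing per-cell normalisation.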

Assay [5] can be described thus: qHTS assay to identify small molecule HDAC inhibitors (AID 1259364). Note: potency is the fitted concentration of half-maximal effect.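 Note: wild-type HCT-116 cells with endogenous class I/II HDAC activity; nearly all actives have a fitted effect of over 45% in size.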 The method in brief:
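HCT-116 wt cells, 1,500/well, overnight attach. Compounds (DMSO) 2 h, 37 °C. HDAC-Glo I/II, 30 min RT. Luminescence.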
Background: In qHTS, concentration-response curves come from the screen itself.

Assay [6] in a line: qHTS assay to identify small molecule HDAC inhibitors - cell viability counter screen (AID 1259365). Note: series mostly up to about 92 µM; nearly all actives have a fitted effect of over 50% in size. The method in brief: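 Wild-type HCT-116 cells were seeded at 1,500 per well, incubated overnight at 37 C, then exposed to compounds in DMSO for 2hr. Viability was read by CellTiter-Glo luminescence after 30min at room temperature.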
Assay [7] can be described thus: qHTS assay to identify small molecule agonists of the sonic hedgehog signaling (Shh) pathway - cell viability counter screen (AID 1259366). Note: nearly all actives have a fitted effect of over 50% in size. Note: potency is the fitted concentration of half-maximal effect. The method in brief:
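NIH/3T3-derived 3T3 Gli1-Luc cells (stable Gli1-responsive firefly luciferase reporter) were seeded, rested 4 hr at 37 C/5% CO2, then exposed to compounds in DMSO for 24 hr; viability was read by CellTiter-Fluor fluorescence in the same wells.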

Assay [8] is described as follows: qHTS assay to identify small molecule antagonists of the sonic hedgehog signaling (Shh) pathway - cell viability counter screen (AID 1259367). Note: nearly all actives have a fitted effect of over 55% in size. Note: potency is the fitted concentration of half-maximal effect. In a few lines: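 Fluorescence read-out (CellTiter-Fluor, 1 hr at 37C) taken after 23 hr compound treatment of 3T3 Gli1-Luc cells stimulated with conditioned medium. Cells were seeded at 2,000 per well and pre-incubated 4 hr.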

Assay [9] is described as follows: qHTS assay to identify small molecule agonists of the sonic hedgehog signaling (Shh) pathway (AID 1259368; calls by dose curve; note: series mostly up to about 92 µM; nearly all actives have a fitted effect of over 15% in size). In a few lines:
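Following a 24 hr incubation with DMSO-dissolved compounds at 37 C, 5% CO2, Gli1-Luc NIH/3T3-derived cells received luciferase reagent for 30 min at room temperature prior to luminescence measurement.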

A short description of assay [10]: qHTS assay to identify small molecule antagonists of the sonic hedgehog signaling (Shh) pathway (AID 1259369; calls by dose curve; note: nearly all actives have a fitted effect of over 45% in size; note: potency is the fitted concentration of half-maximal effect). The method in brief:
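Read-out is luminescence from a firefly luciferase gene controlled by the Gli1 response element, in 3T3Gli1-Luc cells pre-incubated 4hr then exposed to compounds and conditioned medium for 24hr.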

Assay [11] has as its target Estrogen receptor beta (Homo sapiens) (UniProt Q92731). Description: qHTS assay to identify small molecule agonists of the estrogen receptor beta (ER-beta) signaling pathway (AID 1259377; active = well fitted activation curve with a large enough effect in the signal ratio in the repeat runs, not every such curve was filed as active; the % refers to the signal ratio). In a few lines: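 ER-beta-UAS-bla HEK293T (GripTite) cells carrying a UAS-driven beta-lactamase reporter, in medium with 2% charcoal-stripped FBS, were exposed to compounds for 16 hr at 37C; LiveBLAzer B/G FRET substrate was then added and fluorescence read after 2 hours at room temperature.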

Assay [12] shares this target. Kind of assay: qHTS assay to identify small molecule antagonists of the estrogen receptor beta (ER-beta) signaling pathway (AID 1259378; active = well fitted inhibition curve with a large enough effect in the signal ratio in the repeat runs, not every such curve was filed as active; the % refers to the signal ratio). The method in brief: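 ER-beta-UAS-bla HEK293T cells in 2% charcoal-stripped FBS medium treated with compound plus 1nM final 17-beta-estradiol for 16 hr at 37C. Beta-lactamase reporter read by FRET substrate fluorescence after 2 hours at room temperature.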

A short description of assay [13]: qHTS assay to identify small molecule agonists of the androgen receptor (AR) signaling pathway in the presence of an antagonist - cell viability counter screen (AID 1259379). Note: nearly all actives have a fitted effect of over 25% in size. Note: potency is the fitted concentration of half-maximal effect. The method in brief:
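Each compound was tested at 15 concentrations on MDA-kb2 cells in the presence of 3.0uM nilutamide. Viability was measured by CellTiter-Fluor fluorescence after a 16 hr incubation at 37C in a CO2-free atmosphere.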

Assay [14] can be described thus: qHTS assay to identify small molecule agonists of the estrogen receptor beta (ER-beta) signaling pathway - cell viability counter screen (AID 1259380). Note: nearly all actives have a fitted effect of over 30% in size. Note: potency is the fitted concentration of half-maximal effect. In a few lines:
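Compounds dissolved in DMSO were pin-transferred onto ER-beta-UAS-bla HEK293T cells that had settled 6 hr, and exposure ran 16 hr at 37C. Following the reporter read, CellTiter-Glo luminescence after 30 min at room temperature indicated cytotoxicity.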

Assay [15] is described as follows: qHTS assay to identify small molecule agonists or antagonists of the thyroid stimulating hormone receptor (TSHR) signaling pathway - wild type cell line counter screen (AID 1259384; calls by dose curve). The method in brief: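 Wild-type Hek293 cells, 800/well, 18 h at 37C, then compound with Ro20-1724 for 30 min RT. cAMP by HTRF (cAMP-d2/anti-cAMP cryptate), 1 h RT, fluorescence read. 15 concentrations, triplicates.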

Assay [16] concerns the target Estrogen receptor (Homo sapiens) (UniProt P03372). Description: qHTS assay to identify small molecule antagonists of the estrogen receptor alpha (ER-alpha) signaling pathway using the BG1 cell line in the presence of 0.1 nM 17-beta-estradiol (AID 1259244). Note: nearly all actives have a fitted effect of over 50% in size. The method in brief: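 Luciferase signal from VM7Luc4E2 ERE-reporter cells, co-dosed with test compound and 0.1 nM final 17beta-estradiol for 22 h, read with ONE-Glo.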

Assay [17] shares this target. Kind of assay: qHTS assay to identify small molecule agonists of the estrogen receptor alpha (ER-alpha) signaling pathway in the presence of an antagonist (AID 1259383; calls by dose curve; note: top concentration of the series differs between compounds; nearly all actives have a fitted effect of over 15% in size). The method in brief:
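Luminescent ERE-luciferase reporter, VM7Luc4E2 cells (endogenous ER-alpha); 10.0nM ICI-182,780 final; 15-point compound titration; 22hr at 37C; ONE-Glo, 30min RT.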

The nature of assay [18]: qHTS assay to identify small molecule antagonists of the estrogen receptor beta (ER-beta) signaling pathway - cell viability counter screen (AID 1259382). Note: series mostly up to about 92 µM; nearly all actives have a fitted effect of over 55% in size. In a few lines: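 CellTiter-Glo ATP luminescence measured after the LiveBLAzer read in the same wells; ER-beta-UAS-bla HEK293T cells, 16 hr compound treatment with 1nM 17-beta-estradiol agonist at 37C, 5% CO2.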
Assay [19] has as its target Androgen receptor (Homo sapiens) (UniProt P10275). Description: qHTS assay to identify small molecule antagonists of the androgen receptor (AR) signaling pathway using the MDA cell line in the presence of 0.5 nM R1881 (AID 1259243). Note: nearly all actives have a fitted effect of over 50% in size. The method in brief: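 Luminescence from an AR/GR-responsive MMTV-luciferase construct in MDA-kb2 breast carcinoma cells, read 30 min after ONE-Glo, following 16 hr co-treatment with compounds and 0.5 nM R1881.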

For assay [20] the target is unchanged. Kind of assay: qHTS assay to identify small molecule agonists of the androgen receptor (AR) signaling pathway in the presence of an antagonist (AID 1259381; calls by dose curve; note: nearly all actives have a fitted effect of over 15% in size). In a few lines: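 Plated MDA-kb2 cells (3,000/well) were pre-incubated 5hr, given nilutamide (3.0uM final) or buffer, then dosed with compounds in DMSO at 15 concentrations. Luciferase activity was quantified by luminescence after 16hr at 37C.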

Several values for one entry are separate records, joined by “and”; a condition that tells them apart may be missing. Identical values can stand only once. Records with an inconclusive call do not appear. A structure can be active in one record and inactive in another. Activity calls are given as the source filed them. Unless noted, calls come from the whole dose curve; as a rule, active = well fitted curve in the direction sought with a large enough effect in the repeat runs; inconclusive = weak or mixed curves; inactive = no such curve, though single readings can be large; an effect the other way counts as inactive or inconclusive. Residues, ends and D or L forms follow the SMILES beside them.

Sequence of Estrogen receptor beta (Homo sapiens) (Q92731 whole entry, looked up): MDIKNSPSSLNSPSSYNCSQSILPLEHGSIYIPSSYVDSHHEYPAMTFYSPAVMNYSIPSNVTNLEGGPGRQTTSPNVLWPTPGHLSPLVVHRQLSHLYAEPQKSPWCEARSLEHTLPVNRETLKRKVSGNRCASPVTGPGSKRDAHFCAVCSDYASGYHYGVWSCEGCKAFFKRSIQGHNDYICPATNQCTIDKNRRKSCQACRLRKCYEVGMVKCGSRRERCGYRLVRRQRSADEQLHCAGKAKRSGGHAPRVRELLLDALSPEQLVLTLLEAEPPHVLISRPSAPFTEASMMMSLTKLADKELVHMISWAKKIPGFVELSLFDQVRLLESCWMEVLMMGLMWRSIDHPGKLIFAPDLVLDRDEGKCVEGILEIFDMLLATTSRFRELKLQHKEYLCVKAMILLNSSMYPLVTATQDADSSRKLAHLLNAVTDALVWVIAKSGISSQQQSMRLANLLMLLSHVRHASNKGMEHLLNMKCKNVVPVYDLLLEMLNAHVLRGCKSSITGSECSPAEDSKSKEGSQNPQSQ
Sequence of Androgen receptor (Homo sapiens) (P10275 whole entry, looked up): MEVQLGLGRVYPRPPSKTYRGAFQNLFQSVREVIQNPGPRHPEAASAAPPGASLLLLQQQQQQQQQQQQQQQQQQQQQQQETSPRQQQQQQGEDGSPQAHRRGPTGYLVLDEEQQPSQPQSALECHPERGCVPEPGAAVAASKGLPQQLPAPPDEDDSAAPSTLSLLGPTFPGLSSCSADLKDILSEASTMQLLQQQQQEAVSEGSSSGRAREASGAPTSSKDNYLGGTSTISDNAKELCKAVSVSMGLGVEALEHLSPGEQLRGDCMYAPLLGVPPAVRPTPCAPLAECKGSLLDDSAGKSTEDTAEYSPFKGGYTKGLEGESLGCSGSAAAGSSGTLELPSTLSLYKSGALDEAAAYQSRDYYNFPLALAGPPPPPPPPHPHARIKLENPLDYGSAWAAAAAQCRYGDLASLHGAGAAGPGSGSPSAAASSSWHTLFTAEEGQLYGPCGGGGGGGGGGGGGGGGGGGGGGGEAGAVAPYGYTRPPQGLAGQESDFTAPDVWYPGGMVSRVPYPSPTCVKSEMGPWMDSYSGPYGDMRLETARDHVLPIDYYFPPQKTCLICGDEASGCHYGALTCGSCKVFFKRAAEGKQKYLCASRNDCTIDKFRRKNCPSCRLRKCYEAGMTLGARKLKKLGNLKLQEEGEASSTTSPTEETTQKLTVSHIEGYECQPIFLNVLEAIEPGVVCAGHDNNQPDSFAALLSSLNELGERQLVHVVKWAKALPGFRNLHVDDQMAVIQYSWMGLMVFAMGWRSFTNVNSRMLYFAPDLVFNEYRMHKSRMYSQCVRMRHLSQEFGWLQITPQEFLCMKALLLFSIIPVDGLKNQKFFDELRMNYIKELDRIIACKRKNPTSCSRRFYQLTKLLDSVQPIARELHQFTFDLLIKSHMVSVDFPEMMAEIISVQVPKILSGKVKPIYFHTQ
Sequence of Estrogen receptor (Homo sapiens) (P03372 whole entry, looked up): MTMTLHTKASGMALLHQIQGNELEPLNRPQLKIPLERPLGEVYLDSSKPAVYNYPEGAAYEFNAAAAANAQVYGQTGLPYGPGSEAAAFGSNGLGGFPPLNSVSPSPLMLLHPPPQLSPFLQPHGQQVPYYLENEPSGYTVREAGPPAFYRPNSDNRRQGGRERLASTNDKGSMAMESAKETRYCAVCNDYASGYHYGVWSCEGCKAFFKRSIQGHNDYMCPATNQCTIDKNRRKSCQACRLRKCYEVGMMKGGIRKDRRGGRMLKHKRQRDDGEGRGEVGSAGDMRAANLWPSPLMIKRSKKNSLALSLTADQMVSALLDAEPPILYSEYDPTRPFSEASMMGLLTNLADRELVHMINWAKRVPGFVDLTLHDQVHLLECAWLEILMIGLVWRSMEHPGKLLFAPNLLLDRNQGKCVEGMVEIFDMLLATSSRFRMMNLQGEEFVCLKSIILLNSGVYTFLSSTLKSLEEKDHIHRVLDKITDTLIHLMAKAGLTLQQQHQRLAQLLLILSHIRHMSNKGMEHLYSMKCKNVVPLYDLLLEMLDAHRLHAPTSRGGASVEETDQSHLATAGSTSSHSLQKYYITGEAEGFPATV

As for `O=C(O)c1cc(N=Nc2ccc(S(=O)(=O)Nc3ccccn3)cc2)ccc1O`, the Potency result in assay [1], in [10], in [12] and in assay [14] was “inactive” in each case. For the same compound, the Potency in [2] was 24.4 µM (active) and 30.6 µM (active); in assay [3], 27.4 µM (active) and inactive; in assay [5], 27.3 µM (active); in [7] it was 21.8 µM (active) and 24.3 µM (active); in assay [8], 21.8 µM (active) and 27.3 µM (active); in assay [13], 30.7 µM (active) and 30.6 µM (active). For the same compound, the compound was called inactive in assay [4], in assay [6], in assay [9], in assay [11] and in assay [15].
On to `COC(=O)[C@H](Cc1ccccc1)NC(=O)[C@@H](N)CC(=O)O` (H-Asp-Phe-OMe), for which the Potency result in assay [1], in assay [2], in [3], in [16], in assay [5] and in assay [8] was “inactive” throughout. Besides, the Potency entry in [10], in [13], in assay [14] and in assay [17] was “inactive” throughout. Also, the outcome in [4], in assay [6], in assay [9] and in assay [15] was inactive.
`Cn1c(=O)c2[nH]cnc2n(C)c1=O`: the Potency entry in [1], in assay [2], in assay [3], in assay [16], in [5] and in assay [7] was “inactive” in each case. Moreover, the Potency result in assay [8], in assay [10], in assay [13], in assay [14], in [18] and in [17] was “inactive” throughout. In addition, the result in [4], in [6], in assay [9] and in assay [15] was inactive.
Take `COc1c2occc2cc2ccc(=O)oc12`: the Potency result in assay [1], in [2], in assay [3], in [5], in assay [7] and in assay [8] was “inactive” in each case. For the same compound, the Potency result in [12], in assay [13], in assay [14] and in assay [18] was “inactive” each time. Further, the outcome in assay [4], in assay [6], in [9], in assay [11] and in assay [15] was inactive. In addition, in [10], the Potency was 24.3 µM (active) and inactive.
With `O=C(O)c1cccnc1`, the Potency result in assay [1], in [2], in assay [3], in [5], in assay [8] and in assay [10] was “inactive” in each case. Further, the Potency entry in [12], in assay [13] and in assay [14] was “inactive” each time. Moreover, the outcome in assay [4], in [6], in [9], in assay [11] and in assay [15] was inactive.
As to `Cc1cc(=O)n(-c2ccccc2)n1C`, the Potency entry in [2], in [3], in [19], in assay [16], in assay [5] and in [7] was “inactive” in each case. The Potency entry in assay [8], in [10], in [12], in assay [13], in [14] and in [20] was “inactive” in each case. The Potency result in assay [18] and in assay [17] was “inactive” each time. In addition, the result in assay [4], in assay [6], in assay [9] and in assay [11] was inactive.
With `Cc1ccccc1C(OCCN(C)C)c1ccccc1` (configuration not stated), the Potency entry in [1], in assay [2], in assay [3], in assay [16], in [5] and in assay [7] was “inactive” throughout. In addition, the Potency entry in [8], in [12], in [13] and in assay [17] was “inactive” in each case. The compound was called inactive in [6], in [9], in [11] and in assay [15]. For the same compound, the Potency is 27.3 µM (active) in assay [10] and 61.1 µM (active) in assay [14].
Consider `Nc1ccc(C(=O)O)cc1`, for which the Potency result in assay [1], in assay [2], in [3], in assay [16], in assay [5] and in assay [7] was “inactive” throughout. Besides, the Potency entry in [8], in assay [10], in assay [12], in assay [13], in [14] and in assay [18] was “inactive” throughout. For the same compound, in [17], the Potency entry is “inactive”. Moreover, the compound was classed as inactive in assay [4], in assay [6], in [9], in [11] and in assay [15].
